# The supplement of paper PMC10849652
# The full data set covers some 7,900 targets. This sample favours those with a hit. About 0.6% of all pairs of compound and target were hits. Unmarked numbers belong to inactive results.
# Columns and labels:
# Assay in all cases: log2 fold change, soluble protein after heating vs DMSO (PISA); higher = thermal stabilisation; K562 cells, 10 uM, 30 min; active = over 0.2 and 3.5 SD of the protein, either way, in both replicates (recomputed)
# [1] = compound: CS(=O)(=O)c1ccc(-c2cnc(N)c(C(=O)Nc3ccccc3)n2)cc1
# Summary of the method: (§1)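 K562 cells at 2×10^6 cells/mL were exposed to 10 μM compound for 30 min, then aliquots were heated for 3 min across 48°C-58°C, pooled, and extracted in PBS containing 0.5% NP-40 at 4°C. The supernatant after 21,000xg for 90 min was taken as soluble protein and measured by TMTpro 16plex LC-MS/MS with channel sums equalised. Thermal stability is reported relative to control samples, with values from duplicates. Fold changes are given on a log2 scale.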
# crizotinib = compound: C[C@@H](Oc1cc(-c2cnn(C3CCNCC3)c2)cnc1N)c1c(Cl)ccc(F)c1Cl [crizotinib]
# Summary of the method: as §1
# [2] = compound: C[C@@H]1COCCN1C2=NC(=NC(=C2)C3(CC3)S(=O)(=O)C)C4=C5C=CNC5=CC=C4
# Summary of the method: as §1
# [3] = compound: C[C@H](C1=CC=C(C=C1)C(=O)NC2=C3C=CNC3=NC=C2)N
# Summary of the method: as §1
# duvelisib = compound: C[C@H](Nc1ncnc2nc[nH]c12)c1cc2cccc(Cl)c2c(=O)n1-c1ccccc1 [duvelisib]
# Summary of the method: as §1
# gandotinib = compound: Cc1cc(Nc2cc(CN3CCOCC3)c3nc(C)c(Cc4ccc(Cl)cc4F)n3n2)n[nH]1 [gandotinib]
# Summary of the method: as §1
# tozasertib = compound: Cc1cc(Nc2cc(N3CCN(C)CC3)nc(Sc3ccc(NC(=O)C4CC4)cc3)n2)n[nH]1 [tozasertib]
# Summary of the method: as §1
# [4] = compound: Cc1cc(SCc2sc(-c3ccc(C(F)(F)F)cc3)nc2C)ccc1OCC(=O)O
# Summary of the method: as §1
# doramapimod = compound: Cc1ccc(-n2nc(C(C)(C)C)cc2NC(=O)Nc2ccc(OCCN3CCOCC3)c3ccccc23)cc1 [doramapimod]
# Summary of the method: as §1
# ispinesib = compound: Cc1ccc(C(=O)N(CCCN)[C@@H](c2nc3cc(Cl)ccc3c(=O)n2Cc2ccccc2)C(C)C)cc1 [ispinesib]
# Summary of the method: as §1
# bafetinib = compound: Cc1ccc(NC(=O)c2ccc(CN3CC[C@H](N(C)C)C3)c(C(F)(F)F)c2)cc1Nc1nccc(-c2cncnc2)n1 [bafetinib]
# Summary of the method: as §1
# [5] = compound: Cc1cccc(CC(=O)N2CCc3c2ccc(-c2cn(C)c4ncnc(N)c24)c3F)n1
# Summary of the method: as §1
# nilotinib = compound: Cc1cn(-c2cc(NC(=O)c3ccc(C)c(Nc4nccc(-c5cccnc5)n4)c3)cc(C(F)(F)F)c2)cn1 [nilotinib]
# Summary of the method: as §1
# [6] = compound: Cc1nc(Nc2n[nH]c3c2CN(C(=O)N[C@H](CN(C)C)c2ccccc2)C3(C)C)c2sccc2n1
# Summary of the method: as §1
# dasatinib = compound: Cc1nc(Nc2ncc(C(=O)Nc3c(C)cccc3Cl)s2)cc(N2CCN(CCO)CC2)n1 [dasatinib]
# Summary of the method: as §1
# [7] = compound: Cc1ncc(-c2ccnc(Nc3ccc(S(C)(=O)=O)cc3)n2)n1C(C)C
# Summary of the method: as §1
# [8] = compound: Cn1cc(-c2ccc3c(c2)CCN3C(=O)Cc2cccc(C(F)(F)F)c2)c2c(N)ncnc21
# Summary of the method: as §1
# [9] = compound: Cn1cc(-c2ccc3nnc(C(F)(F)c4ccc5ncccc5c4)n3n2)cn1
# Summary of the method: as §1
# tipifarnib = compound: Cn1cncc1[C@@](N)(c1ccc(Cl)cc1)c1ccc2c(c1)c(-c1cccc(Cl)c1)cc(=O)n2C [tipifarnib]
# Summary of the method: as §1
# mubritinib = compound: FC(F)(F)c1ccc(/C=C/c2nc(COc3ccc(CCCCn4ccnn4)cc3)co2)cc1 [mubritinib]
# Summary of the method: as §1
# Sequence of UniProt P33121 (P33121 whole entry, looked up): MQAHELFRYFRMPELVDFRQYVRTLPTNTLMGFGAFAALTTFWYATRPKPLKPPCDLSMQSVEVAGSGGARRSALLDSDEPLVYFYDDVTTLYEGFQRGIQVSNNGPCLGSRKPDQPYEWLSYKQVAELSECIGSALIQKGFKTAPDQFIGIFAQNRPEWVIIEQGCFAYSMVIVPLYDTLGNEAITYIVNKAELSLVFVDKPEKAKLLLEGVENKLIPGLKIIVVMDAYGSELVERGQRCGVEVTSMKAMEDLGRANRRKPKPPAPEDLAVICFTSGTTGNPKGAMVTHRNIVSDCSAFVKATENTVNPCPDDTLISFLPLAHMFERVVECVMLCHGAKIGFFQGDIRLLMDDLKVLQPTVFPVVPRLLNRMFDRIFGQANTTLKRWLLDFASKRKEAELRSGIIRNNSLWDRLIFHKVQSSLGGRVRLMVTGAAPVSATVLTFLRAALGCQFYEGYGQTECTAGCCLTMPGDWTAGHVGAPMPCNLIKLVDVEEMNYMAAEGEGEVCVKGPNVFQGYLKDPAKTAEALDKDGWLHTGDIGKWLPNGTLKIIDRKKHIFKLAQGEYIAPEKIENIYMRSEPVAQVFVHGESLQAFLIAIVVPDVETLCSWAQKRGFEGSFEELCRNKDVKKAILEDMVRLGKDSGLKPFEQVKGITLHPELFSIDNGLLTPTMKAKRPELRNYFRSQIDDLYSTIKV
# Sequence of UniProt Q9UEY8 (Q9UEY8 whole entry, looked up): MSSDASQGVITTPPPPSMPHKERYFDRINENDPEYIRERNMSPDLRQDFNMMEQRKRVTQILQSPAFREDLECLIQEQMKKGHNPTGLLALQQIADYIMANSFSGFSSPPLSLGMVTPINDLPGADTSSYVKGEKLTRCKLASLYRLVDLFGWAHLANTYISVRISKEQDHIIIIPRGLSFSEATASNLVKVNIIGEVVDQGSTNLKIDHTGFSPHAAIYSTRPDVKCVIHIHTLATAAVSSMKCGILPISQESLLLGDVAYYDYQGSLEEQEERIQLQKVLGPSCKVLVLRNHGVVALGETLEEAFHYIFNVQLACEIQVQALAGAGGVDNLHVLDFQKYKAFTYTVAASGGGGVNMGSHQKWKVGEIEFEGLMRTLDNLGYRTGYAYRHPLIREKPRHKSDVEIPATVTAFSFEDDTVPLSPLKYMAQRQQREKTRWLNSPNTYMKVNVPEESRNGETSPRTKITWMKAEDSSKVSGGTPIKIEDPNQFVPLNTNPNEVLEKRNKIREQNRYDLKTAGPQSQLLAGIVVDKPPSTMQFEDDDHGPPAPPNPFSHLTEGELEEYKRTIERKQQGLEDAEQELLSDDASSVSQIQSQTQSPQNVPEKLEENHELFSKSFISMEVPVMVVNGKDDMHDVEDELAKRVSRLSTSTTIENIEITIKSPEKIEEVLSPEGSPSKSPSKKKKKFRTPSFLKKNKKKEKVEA
# Sequence of UniProt Q9NYF8 (Q9NYF8 whole entry, looked up): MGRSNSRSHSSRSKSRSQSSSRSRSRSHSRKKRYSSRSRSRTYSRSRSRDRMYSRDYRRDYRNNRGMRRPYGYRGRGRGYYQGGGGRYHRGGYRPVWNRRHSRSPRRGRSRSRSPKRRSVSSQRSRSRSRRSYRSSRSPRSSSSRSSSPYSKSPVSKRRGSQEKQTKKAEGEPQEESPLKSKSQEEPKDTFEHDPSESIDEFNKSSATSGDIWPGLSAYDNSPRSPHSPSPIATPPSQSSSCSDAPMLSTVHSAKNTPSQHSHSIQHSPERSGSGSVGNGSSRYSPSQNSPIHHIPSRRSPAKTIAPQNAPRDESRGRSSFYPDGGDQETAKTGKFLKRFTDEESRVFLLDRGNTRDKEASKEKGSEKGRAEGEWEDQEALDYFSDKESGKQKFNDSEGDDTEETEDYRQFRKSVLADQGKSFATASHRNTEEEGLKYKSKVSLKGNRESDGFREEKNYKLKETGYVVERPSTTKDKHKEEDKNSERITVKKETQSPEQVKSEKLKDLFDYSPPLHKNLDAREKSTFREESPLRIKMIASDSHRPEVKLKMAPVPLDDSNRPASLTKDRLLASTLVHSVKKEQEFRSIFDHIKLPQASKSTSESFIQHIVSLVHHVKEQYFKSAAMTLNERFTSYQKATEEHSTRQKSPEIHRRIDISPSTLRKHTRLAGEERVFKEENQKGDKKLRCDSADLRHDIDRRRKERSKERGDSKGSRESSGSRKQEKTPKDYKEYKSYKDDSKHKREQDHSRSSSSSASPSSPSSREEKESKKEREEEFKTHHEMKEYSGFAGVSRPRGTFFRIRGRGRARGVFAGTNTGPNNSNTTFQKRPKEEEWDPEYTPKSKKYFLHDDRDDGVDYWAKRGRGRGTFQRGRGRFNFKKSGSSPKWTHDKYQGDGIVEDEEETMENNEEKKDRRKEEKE
# Sequence of UniProt P55263 (P55263 whole entry, looked up): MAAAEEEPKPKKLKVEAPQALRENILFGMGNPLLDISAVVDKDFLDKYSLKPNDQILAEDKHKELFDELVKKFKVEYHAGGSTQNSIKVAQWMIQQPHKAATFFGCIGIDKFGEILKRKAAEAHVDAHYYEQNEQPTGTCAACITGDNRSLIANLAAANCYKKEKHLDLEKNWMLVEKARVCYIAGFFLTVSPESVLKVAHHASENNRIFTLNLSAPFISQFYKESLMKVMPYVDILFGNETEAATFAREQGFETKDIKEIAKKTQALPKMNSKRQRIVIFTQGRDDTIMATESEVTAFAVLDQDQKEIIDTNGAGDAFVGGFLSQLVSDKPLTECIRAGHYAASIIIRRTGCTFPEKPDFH
# Sequence of UniProt Q9BRQ8 (Q9BRQ8 whole entry, looked up): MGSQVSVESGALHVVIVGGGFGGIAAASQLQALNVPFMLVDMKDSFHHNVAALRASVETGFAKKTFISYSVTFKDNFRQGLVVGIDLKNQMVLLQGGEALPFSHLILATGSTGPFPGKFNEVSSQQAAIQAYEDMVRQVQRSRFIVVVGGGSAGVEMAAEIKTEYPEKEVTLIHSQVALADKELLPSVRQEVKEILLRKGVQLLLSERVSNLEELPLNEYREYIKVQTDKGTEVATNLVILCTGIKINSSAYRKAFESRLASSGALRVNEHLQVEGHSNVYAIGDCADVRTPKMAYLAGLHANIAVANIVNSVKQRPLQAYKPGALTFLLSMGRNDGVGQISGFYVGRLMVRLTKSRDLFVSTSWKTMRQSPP
# Sequence of UniProt Q9UI12 (Q9UI12 whole entry, looked up): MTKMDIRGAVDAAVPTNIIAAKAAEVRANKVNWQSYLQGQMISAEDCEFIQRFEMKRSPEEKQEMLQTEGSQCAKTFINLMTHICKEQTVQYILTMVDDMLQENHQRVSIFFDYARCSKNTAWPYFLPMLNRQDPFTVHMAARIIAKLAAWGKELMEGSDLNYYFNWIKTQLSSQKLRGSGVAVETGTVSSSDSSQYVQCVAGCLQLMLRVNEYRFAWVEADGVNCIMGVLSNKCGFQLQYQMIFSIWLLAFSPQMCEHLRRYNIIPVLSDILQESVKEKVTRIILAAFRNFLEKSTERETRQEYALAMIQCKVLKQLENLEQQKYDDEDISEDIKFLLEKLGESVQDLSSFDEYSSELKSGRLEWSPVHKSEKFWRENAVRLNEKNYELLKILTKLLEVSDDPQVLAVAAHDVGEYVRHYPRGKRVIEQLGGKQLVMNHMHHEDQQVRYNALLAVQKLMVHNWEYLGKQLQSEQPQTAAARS
# Sequence of UniProt P63010 (P63010 whole entry, looked up): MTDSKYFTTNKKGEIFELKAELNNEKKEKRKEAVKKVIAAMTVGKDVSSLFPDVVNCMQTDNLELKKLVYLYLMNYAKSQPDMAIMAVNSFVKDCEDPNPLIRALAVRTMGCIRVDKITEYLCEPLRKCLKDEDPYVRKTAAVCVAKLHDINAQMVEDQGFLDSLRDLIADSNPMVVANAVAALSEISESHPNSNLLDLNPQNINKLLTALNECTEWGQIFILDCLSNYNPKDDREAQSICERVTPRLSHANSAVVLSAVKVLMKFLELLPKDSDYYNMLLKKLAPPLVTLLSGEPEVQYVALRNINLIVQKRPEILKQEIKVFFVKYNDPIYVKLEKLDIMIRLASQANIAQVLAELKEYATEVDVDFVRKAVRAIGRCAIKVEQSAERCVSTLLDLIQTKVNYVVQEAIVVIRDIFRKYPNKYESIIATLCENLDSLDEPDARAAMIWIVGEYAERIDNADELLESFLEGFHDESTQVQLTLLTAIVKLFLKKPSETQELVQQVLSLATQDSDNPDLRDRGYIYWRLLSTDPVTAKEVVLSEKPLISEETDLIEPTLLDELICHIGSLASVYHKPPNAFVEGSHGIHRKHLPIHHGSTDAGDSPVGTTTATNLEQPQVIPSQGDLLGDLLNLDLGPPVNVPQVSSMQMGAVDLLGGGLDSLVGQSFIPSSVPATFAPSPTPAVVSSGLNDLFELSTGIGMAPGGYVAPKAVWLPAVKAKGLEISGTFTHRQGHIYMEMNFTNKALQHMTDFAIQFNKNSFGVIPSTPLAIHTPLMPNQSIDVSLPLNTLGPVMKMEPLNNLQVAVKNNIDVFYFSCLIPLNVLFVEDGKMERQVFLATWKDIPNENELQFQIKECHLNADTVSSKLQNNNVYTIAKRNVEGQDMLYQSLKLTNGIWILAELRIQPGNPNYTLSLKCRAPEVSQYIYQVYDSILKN
# Sequence of UniProt P24666 (P24666 whole entry, looked up): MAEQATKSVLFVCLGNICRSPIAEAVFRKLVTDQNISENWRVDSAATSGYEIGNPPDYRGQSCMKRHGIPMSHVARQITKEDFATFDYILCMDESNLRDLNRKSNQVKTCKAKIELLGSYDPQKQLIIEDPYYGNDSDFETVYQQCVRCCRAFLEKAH
# Sequence of UniProt Q9NX38 (Q9NX38 whole entry, looked up): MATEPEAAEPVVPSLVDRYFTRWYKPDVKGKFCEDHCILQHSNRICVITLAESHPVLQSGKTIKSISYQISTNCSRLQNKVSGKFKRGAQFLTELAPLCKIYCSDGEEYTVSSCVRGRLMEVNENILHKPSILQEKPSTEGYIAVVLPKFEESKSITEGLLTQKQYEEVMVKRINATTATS
Target,log2 fold change [1],log2 fold change (crizotinib),log2 fold change [2],log2 fold change [3],log2 fold change (duvelisib),log2 fold change (gandotinib),log2 fold change (tozasertib),log2 fold change [4],log2 fold change (doramapimod),log2 fold change (ispinesib),log2 fold change (bafetinib),log2 fold change [5],log2 fold change (nilotinib),log2 fold change [6],log2 fold change (dasatinib),log2 fold change [7],log2 fold change [8],log2 fold change [9],log2 fold change (tipifarnib),log2 fold change (mubritinib)
ACP1 isoform 2 (UniProt P24666),0.008,-0.079,0.016,0.15,0.004,-0.137,-0.09,0.12,0.033,-0.041,0.037,0.036,0.039,-0.063,-0.126,-0.049,-0.044,0.022,-0.146,0.042
ABHD17A isoform 2 (UniProt Q96GS6),-0.027,-0.135,-0.03,-0.015,-0.008,-0.283,-0.024,0.016,0.004,-0.129,-0.051,0.044,-0.054,0.047,-0.023,0.018,0.028,0.068,-0.042,0.061
ADK (UniProt P55263),0.144,0.275,0.034,-0.105,0.114,0.276,0.015,-0.061,-0.039,0.112,0.201,0,0.122,0.208,0.387 (active),0.07,0.006,0.241,0.291,0.037
AP2B1 isoform 2 (UniProt P63010),0.022,-0.029,-0.005,-0.161,0.004,0.016,-0.056,0.007,-0.006,0.014,0.024,-0.01,-0.019,0.019,0.035,-0.032,-0.029,0.004,-0.014,-0.01
ADD3 (UniProt Q9UEY8),0,0.023,0.018,-0.079,0.023,-0.029,-0.053,-0.059,0.016,0.061,0.008,-0.008,0.031,-0.004,0.072,-0.096,0.028,-0.016,0.009,0.038
ATP6V1H (UniProt Q9UI12),-0.045,-0.199,0.019,0.003,0.018,0.021,0.06,0.014,0.038,-0.089,-0.057,0.037,-0.015,-0.016,-0.029,0.049,0.025,-0.013,-0.01,0.098
ATP1A4 (UniProt Q13733),-0.013,0.091,-0.067,-0.066,0.174,-0.026,-0.053,0.038,-0.086,0.032,0.038,0.036,0.058,-0.041,0.076,0.033,0.028,-0.041,-0.039,0.001
AIFM2 (UniProt Q9BRQ8),0.039,0.098,-0.013,-0.067,0.07,0.022,-0.029,-0.032,0.08,0.207 (active),0.008,-0.129,0.067,0.023,0.046,-0.043,0.081,0.032,0.199,0.025
ABITRAM (UniProt Q9NX38),0.055,0.012,0.1,-0.011,0.029,0.169,-0.012,0.079,0.006,0.108,0.016,0.116,-0.327,-0.146,-0.316,-0.442 (active),-0.004,0.026,-0.031,0.046
BCLAF1 (UniProt Q9NYF8),-0.002,-0.06,0.089,-0.438 (active),0.017,-0.021,0.012,-0.01,0.035,0.164,-0.028,0.059,0.02,-0.609 (active),0.081,-0.14,-0.018,-0.065,-0.005,0.031
ACSL1 (UniProt P33121),0.012,-0.091,0.017,-0.024,0.056,0.008,-0.028,0,-0.003,-0.246 (active),-0.178,-0.004,-0.003,-0.07,-0.076,-0.013,0.027,0.024,-0.015,-0.009
AKT1 (UniProt P31749),-0.013,-0.104,-0.188,0.135,-0.062,-0.144,0.032,0.298,-0.005,-0.03,0.041,0.004,0.033,-0.275,-0.416,-0.158,0.048,0,-0.136,0.033
